Shown are actives, neighbours in structure and some others; about 11% of the full set was active somewhere.
FBPA coupling cs – coupling enzyme interference in Giardia aldolase counter-screen | 290,000 tested, 0.67% active | coupling enzyme system counterscreen, AmpLite Red fluorescence | activity change, negative = inhibition, % at 58.2 µM, hits read low; in the data active = activity change below about -30%
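Compounds tested against the coupling enzymes alone at 57.5 uM final; readout was AmpLite Red fluorescence (525/598 nm) after 20 min at RT.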
Sfp inh – inhibitors of Bacillus subtilis Sfp phosphopantetheinyl transferase | AID 1490 | Q9F4F7 | Potency, µM, for the others: largest response in the series, negative = inhibition, hits mostly inhibitors | Biochemical Sfp PPTase activity, qHTS | 310,000 tested, 3.5% active;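 note: the enzyme is Sfp with the accession as filed and its product quenches rhodamine fluorescence; potency is the fitted concentration of half-maximal effect; 0% = enzyme reaction without inhibitor and -100% = no enzyme wells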
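Reaction rates are the 30-min fluorescence difference (ex 525, em 598 nm) in wells containing 15 nM Sfp, 5 uM rhodamine-CoA and 12.5 uM BHQ-2-YbbR at pH 7.6 with 10 mM MgCl2.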
Tau ThT inhib – tau fibrillization inhibition (ThT binding); P10636; recombinant tau K18 P301L, heparin-induced fibrillization, ThT fluorescence; Potency, µM (top dose mostly 57.4 µM), for the others: at the highest dose activity, negative = inhibition, most hits filed as inhibitors; 270,000 tested, 2.1% active; AID 1460; note: potency is the fitted concentration of half-maximal effect; nearly all actives have a fitted effect of over 55% in size
Target sequence (P10636 561-689 P618L limits assumed): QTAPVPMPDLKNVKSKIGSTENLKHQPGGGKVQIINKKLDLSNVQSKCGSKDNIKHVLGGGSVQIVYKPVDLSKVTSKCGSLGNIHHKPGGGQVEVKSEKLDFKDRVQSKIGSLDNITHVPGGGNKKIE
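Heparin-induced (20 uM) aggregation of recombinant human K18 P301L tau, 15 uM unlabeled with 0.24 uM labeled, pH 7 acetate buffer, 6 hr at 37 C with compound. Fibrils quantified by 30 uM ThT fluorescence after 1 hr ambient incubation.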
G9a inh – G9a (human) methyltransferase inhibition; Q96KQ7; G9a H3K9 monomethylation, AlphaScreen, 2 h; Potency, µM (series often up to 102 µM), for inactives: at the top dose activity, negative = inhibition, actives largely listed as inhibitors; 350,000 tested, 8.8% active; AID 504332; note: potency is the fitted concentration of half-maximal effect; nearly all actives have a fitted effect of over 75% in size
Target sequence (Q96KQ7 913-1193 limits assumed): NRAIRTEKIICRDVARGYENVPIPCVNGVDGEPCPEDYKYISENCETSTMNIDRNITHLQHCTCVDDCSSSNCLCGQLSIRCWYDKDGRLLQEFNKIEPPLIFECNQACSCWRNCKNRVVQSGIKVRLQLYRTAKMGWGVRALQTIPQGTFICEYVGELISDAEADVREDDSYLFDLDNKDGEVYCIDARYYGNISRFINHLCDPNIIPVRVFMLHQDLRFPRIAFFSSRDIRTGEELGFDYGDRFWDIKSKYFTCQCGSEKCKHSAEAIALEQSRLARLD
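Methyltransferase reactions run at room temperature for 2 h (20 nM enzyme, 500 nM biotin-H3K9 peptide, 20 uM SAM) after a 15 min compound preincubation; product detected by AlphaScreen beads and anti-H3K9me1 antibody.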
Tau fluor counter – counter-screen for tau fibril formation inhibitors | tau K18 P301L Alexa594 fluorescence, heparin fibrillization | Potency, µM (highest dose often 57.7 µM), for the others: top-dose activity change, negative = decrease | 280,000 tested, 0.93% active | AID 1463; note: potency is the fitted concentration of half-maximal effect; nearly all actives have a fitted effect of over 55% in size
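Human tau K18 P301L (15 uM unlabeled, 0.24 uM Alexa 594-labeled) in 100 mM sodium acetate pH 7 with 20 uM heparin, 6 hr at 37 C. ThT 30 uM added, 1 hr ambient; Alexa 594 FP and total fluorescence read at 555/632 nm.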
Tau fibril FP – blocks human tau fibril formation measured by polarization; K18 P301L tau heparin fibrillization, Alexa594 FP, 6 h; 280,000 tested, 0.39% active; AID 1468; Potency, µM (highest dose often 57.7 µM), without a hit: top-dose activity, negative = inhibition, actives largely listed as inhibitors; P10636; note: potency is the fitted concentration of half-maximal effect; nearly all actives have a fitted effect of over 55% in size
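Quantitative HTS format: compounds meet 15 uM recombinant K18 P301L tau and Alexa 594-tau tracer in 100 mM sodium acetate pH 7; 20 uM heparin triggers fibrillization at 37 C over 6 hr; FP gives the signal.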
Numbers without * were called inactive; ! = not active in a repeat; [ ] = dose if it differs, or a comment. Unless noted, calls come from the whole dose curve; as a rule, active = well fitted curve in the direction sought with a large enough effect; inconclusive = small, poorly fitted or top-dose-only effect, or another doubt; inactive = no such curve, though single readings can be large; an effect the other way counts as inactive or inconclusive. Unless noted, % is set by controls: 0 for no effect and ±100 for the full control effect.

For NCCCNCCCCNCCCN the results were FBPA coupling cs 0.7, Sfp inh inconclusive, Tau ThT inhib inconclusive, G9a inh 12.6µM*!, Tau fluor counter -4.2% and Tau fibril FP -0.3%.
`O=C(O)c1ccc(-c2nc(-c3ccc(Cl)c(Cl)c3)cs2)cc1` gave FBPA coupling cs 1.4, Sfp inh -15.6%, Tau ThT inhib -8.4%, G9a inh -33.9%, Tau fluor counter -11.4% and Tau fibril FP -5.9%.
Screening Clc1ccc(N=NN2CCOCC2)cc1 returned FBPA coupling cs 0.4, Sfp inh 14.5%, Tau ThT inhib inconclusive, G9a inh 50.1µM*, Tau fluor counter -22.9% and Tau fibril FP -7.7%.
For Cc1cc(NS(=O)(=O)c2ccc(Nc3nc(-c4sc(C)nc4C)cs3)cc2)no1 the results were FBPA coupling cs 4.4, Sfp inh 0.0%, Tau ThT inhib -21.8%, G9a inh -13.0%, Tau fluor counter -11.5% and Tau fibril FP 13.8%.
Screening Cc1ccc(OCc2nnc(SCc3nc4ccccc4[nH]3)n2Cc2ccco2)cc1 returned FBPA coupling cs -0.3, Sfp inh 12.9%, Tau ThT inhib inconclusive, G9a inh 14.1µM*, Tau fluor counter -12.8% and Tau fibril FP 11.1%.
`O=[N+]([O-])c1ccc(-c2csc(N3CCCCCC3)n2)cc1` gave FBPA coupling cs 0.1, Sfp inh -9.9% and G9a inh inconclusive.
For Cc1ccc(-c2nc3ccccc3[nH]2)cc1NC(=O)/C=C/c1ccco1 the results were FBPA coupling cs 1.6, Sfp inh 50.1µM*, Tau ThT inhib inconclusive, G9a inh -6.2%[2.33 µM], Tau fluor counter -28.8% and Tau fibril FP -7.4%.
`Cc1[nH]c2ccccc2c1C(=O)C(C)OC(=O)c1ccc(NC(=O)CC#N)cc1` (stereo not drawn) gave G9a inh -42.1%.
`CCN(CC)CCCNC(=O)CSc1nc2nc(C)c(Cc3ccccc3C)c(C)n2n1` gave Tau ThT inhib -3.1%, G9a inh 0.8%[59 µM], Tau fluor counter -11.4% and Tau fibril FP -5.5%.
For O=C(Nc1ccc(O)c2c(=O)cc(-c3ccccc3Cl)oc12)c1ccc(Cl)c(Cl)c1 the results were FBPA coupling cs -1.8, Sfp inh 79.4µM*!, Tau ThT inhib -9.5%, G9a inh -23.3%[12.7 µM], Tau fluor counter -26.1% and Tau fibril FP -8.0%.
`CC(=O)Nc1nnc(SCC(=O)NCC2CCCO2)s1` (stereo not drawn) gave FBPA coupling cs -1.8, Sfp inh -0.5%, Tau ThT inhib 0.1%, G9a inh inconclusive, Tau fluor counter -3.2% and Tau fibril FP 3.7%.
Screening Cc1cccc(C)c1N1CCN(S(=O)(=O)c2ccccc2)CC1 returned FBPA coupling cs 0.4, Sfp inh -3.9%, Tau ThT inhib 3.9%, G9a inh -17.7%, Tau fluor counter -5.6% and Tau fibril FP -4.6%.
`CN(Cc1ccccc1)C1CC(=O)N(c2ccc(C(=O)O)cc2)C1=O` (stereo not drawn) gave FBPA coupling cs 0.2, Sfp inh -23.0%, Tau ThT inhib -13.6%, G9a inh 3.55µM*, Tau fluor counter -1.4% and Tau fibril FP -1.0%.
CC(C)(C)c1ccc(C2=NC(=O)C(CC(=O)O)S2)cc1 (stereo not drawn) was read as FBPA coupling cs 0.5, Sfp inh 50.1µM*, G9a inh 50.1µM*, Tau fluor counter -16.0% and Tau fibril FP inconclusive.
Cc1[nH]c2ccccc2c1C(C#N)(C#N)C1C(=O)c2ccccc2C1=O was read as FBPA coupling cs -35.7*, Sfp inh inconclusive, Tau ThT inhib 6.31µM*, G9a inh -111.2%[12.7 µM], Tau fluor counter 4.47µM*[quencher] and Tau fibril FP inconclusive.
O=c1c2c([N+](=O)[O-])cc([N+](=O)[O-])cc2nc2ccccn12 was read as FBPA coupling cs 0.3, Sfp inh -9.3% and G9a inh inconclusive.
Screening Cc1ccc(N(CC(=O)NCCSc2ccccn2)S(C)(=O)=O)cc1 returned FBPA coupling cs 3.2, Sfp inh -6.6%, Tau ThT inhib inconclusive, G9a inh 28.2µM*, Tau fluor counter -14.0% and Tau fibril FP -7.4%.
For O=c1cc(-c2ccccc2Cl)oc2c(Br)ccc(O)c12 the results were FBPA coupling cs -18.8, Sfp inh 11.4%, Tau ThT inhib -13.4%[81.4 µM], G9a inh 56.2µM*!, Tau fluor counter -18.4%[81.3 µM] and Tau fibril FP -13.1%[81.3 µM].
CC1C2(C)OCC(C#N)(C(=N)O2)C1(C#N)C#N (stereo not drawn) was read as FBPA coupling cs -1.2, Sfp inh -2.8%, Tau ThT inhib inconclusive, G9a inh 44.7µM*, Tau fluor counter -26.2% and Tau fibril FP inconclusive.
COc1cc(CN2CCN(S(=O)(=O)c3ccc(NC(C)=O)cc3)CC2)cc(OC)c1OC was read as Tau ThT inhib -1.3%, G9a inh 25.1µM*, Tau fluor counter 0.2% and Tau fibril FP -10.8%.
Screening C/C(=N\NC(=O)c1ccccc1)C1C2C=CC(C2)C1(C)C (stereo not drawn) returned FBPA coupling cs 3.5, Sfp inh 4.6% and G9a inh 29.9%.
For COc1ccc(OC)c(-n2c(=O)c3ccccc3c3ccccc3c2=O)c1 the results were FBPA coupling cs -3.9, Sfp inh 6.9%, Tau ThT inhib inconclusive, G9a inh 10µM*, Tau fluor counter -3.1% and Tau fibril FP 3.8%.
CCCSc1oc(-c2ccco2)nc1S(=O)(=O)c1ccc(Cl)cc1 was read as Tau ThT inhib -15.7%, G9a inh -22.9%[59 µM], Tau fluor counter inconclusive and Tau fibril FP -5.2%.
`COc1cccc(COCCN2CCN(S(=O)(=O)c3ccccc3)CCC2=O)c1` gave FBPA coupling cs 4.2 and Sfp inh 10.5%.
For COCCN(C(=O)COC(=O)c1cc2ccccc2cc1O)c1c(N)n(Cc2ccccc2)c(=O)[nH]c1=O the results were G9a inh -0.8%[0.501 µM].
For O=C(NC1CCCCCC1)C1CCCN(c2ncccn2)C1 (stereo not drawn) the results were FBPA coupling cs 2.0, Sfp inh 13.9% and G9a inh -22.6%.
CCOc1cc(C(=O)Nc2ccc(C(=O)NCCN(CC)CC)cc2)ccc1OCC(=O)N1CCOCC1 was read as G9a inh 50.1µM*.
CC(=O)c1sc2nsc(SCCN3CCOCC3)c2c1N was read as FBPA coupling cs -3.0, Sfp inh 8.91µM*, Tau ThT inhib inconclusive, G9a inh 0.794µM*, Tau fluor counter -13.8% and Tau fibril FP inconclusive.

High-throughput results from PubChem.
